For nine molecules, relative enzymatic activity results are on record in the supplement of paper PMC9446081.

± gives the standard deviation of the averaged measurements.

This test deals with DNA helicase (UniProt P0ACB1). Description: relative enzymatic activity vs untreated control (fraction); higher = less inhibition. The conditions noted are these: 100 µM; incubation time: 2 h at 37 C. As for the experimental part: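 In vitro enzymatic inhibition assays (ProFoldin kits) for 12 purified essential E. coli enzymes or complexes, each treated with 218 active antibacterial compounds at 100 µM for 2 h at 37°C. Read-outs were fluorescence or absorbance (phosphate detection, dye binding), converted to activity via standard curves and expressed relative to untreated DMSO controls.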
DNA helicase, sequence (P0ACB1 whole entry): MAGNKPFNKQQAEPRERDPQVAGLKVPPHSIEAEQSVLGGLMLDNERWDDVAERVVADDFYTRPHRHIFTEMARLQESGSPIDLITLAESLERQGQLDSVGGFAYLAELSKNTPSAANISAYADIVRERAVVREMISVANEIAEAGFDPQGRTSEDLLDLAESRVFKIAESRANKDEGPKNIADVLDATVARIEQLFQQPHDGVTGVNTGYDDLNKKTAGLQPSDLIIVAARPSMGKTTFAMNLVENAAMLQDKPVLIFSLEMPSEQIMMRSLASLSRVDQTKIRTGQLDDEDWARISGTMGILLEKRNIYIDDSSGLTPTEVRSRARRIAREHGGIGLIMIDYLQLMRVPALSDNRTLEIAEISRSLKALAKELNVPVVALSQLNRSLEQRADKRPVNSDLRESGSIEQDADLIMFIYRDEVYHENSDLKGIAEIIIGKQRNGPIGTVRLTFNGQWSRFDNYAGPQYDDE
In the case of `Cc1c(N)nc([C@H](CC(N)=O)NC[C@@H](N)C(N)=O)nc1C(=O)N[C@H](C(=O)N[C@@H](C)[C@H](O)[C@@H](C)C(=O)N[C@@H](C(=O)NCCc1nc(-c2nc(C(=O)NCCC[S+](C)C)cs2)cs1)[C@@H](C)O)[C@@H](O[C@H]1O[C@H](CO)[C@H](O)[C@@H](O)[C@H]1O[C@H]1O[C@H](CO)[C@@H](O)[C@H](OC(N)=O)[C@@H]1O)c1cnc[nH]1`, the relative enzymatic activity was determined as 0.504 ± 0.71. `CN(C)[C@@H]1C(=O)[C@@H](C(N)=O)C(=O)[C@@]2(O)C(=O)[C@H]3C(=O)c4c(O)ccc(Cl)c4[C@@](C)(O)[C@H]3C[C@@H]12` came in with a relative enzymatic activity of 0.484 ± 0.12.

In turn, `O=S(=O)(O)O.Oc1cccc2cccnc12` came in with a relative enzymatic activity of 0.653 ± 0.14. `CC(=O)Oc1ccc(Cl)c2cccnc12` yielded a relative enzymatic activity of 0.577 ± 0.29. With `CN(C)[C@@H]1C(=O)C(C(N)=O)=C(O)[C@@]2(O)C(O)=C3C(=O)c4c(O)cccc4[C@](C)(O)[C@H]3C[C@@H]12`, the relative enzymatic activity is 0.475 ± 0.031. Molecule `Cc1c(N)nc([C@H](CC(N)=O)NC[C@@H](N)C(N)=O)nc1C(=O)N[C@H](C(=O)N[C@@H](C)[C@H](O)[C@@H](C)C(=O)N[C@@H](C(=O)NCCc1nc(-c2nc(C(=O)NCCC[S+](C)C)cs2)cs1)[C@@H](C)O)[C@@H](O[C@H]1O[C@H](CO)[C@H](O)[C@@H](O)[C@H]1O[C@H]1O[C@H](CO)[C@@H](O)[C@H](OC(N)=O)[C@@H]1O)c1c[nH]cn1` had a relative enzymatic activity of 0.749 ± 0.38.

`Oc1cc(Cl)ccc1Oc1ccc(Cl)cc1Cl`: the relative enzymatic activity stood at 0.187 ± 0.1. Under `O=[N+]([O-])C(Br)(CO)CO` stands 0.618 ± 0.27; under `CCCCCCCCCCCCCCCC[n+]1ccccc1`, 0.0233 ± 0.0026.
